# Test results from PubChem BioAssay (NCI).
# The panel holds about 83,000 compounds, 20% with a hit somewhere; the sample as a whole holds those more often.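 Results are percent growth after 48 hours of single-concentration exposure. 100 means growth as in untreated cells, lower positive values show inhibition; negative values down to -100 show cell death.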 Values without a mark were called inactive. Activity calls are given as the source filed them. Rule for the calls: active = growth percent below 10; inactive = the rest.
# Legend:
# Assay in all cases: NCI-60 one-dose screen, 48 h (100 = growth as untreated, 0 = no growth, -100 = all killed)
# [1] = test system: SK-MEL-2 melanoma; details: 10 µM
# [2] = test system: EKVX NSCLC; details: 10 µM
# [3] = test system: SN12C renal; details: 10 µM
# [4] = test system: UO-31 renal; details: 10 µM
# [5] = test system: TK-10 renal; details: 10 µM unless noted
# [6] = test system: ACHN renal; details: 10 µM
# [7] = test system: CAKI-1 renal; details: 10 µM
# [8] = test system: A498 renal; details: 10 µM
# [9] = test system: CCRF-CEM leukemia; details: 10 µM
# [10] = test system: MOLT-4 leukemia; details: 10 µM
SMILES,growth [1],growth [2],growth [3],growth [4],growth [5],growth [6],growth [7],growth [8],growth [9],growth [10]
COC(=O)Nc1nc2ccc(C(=O)c3ccc(F)cc3)cc2[nH]1,-20.1% (active),36.7%,29.8%,1.98% (active),17.3%,33.2%,15.2%,7.59% (active),-46% (active),-27% (active)
CC1SC(N)=NC1=O (stereo not given),111%,96.2%,120%,92.2%,108%,108%,103%,107%,99.3%,122%
CN(C)c1ccc(S(=O)(=O)O)cc1,86.2%,107%,105%,87.9%,89.2%,93.9%,105%,94.9%,95.9%,107%
COc1ccc(NC(=O)CCl)cc1,74.9%,103%,67.2%,90.9%,118%,88.8%,97%,120%,50.5%,64.4%
O=C(O)C(c1ccccc1)C(O)c1ccccc1 (stereo not given),99.6%,108%,98.2%,94.4%,108%,96.6%,100%,69.8%,99.8%,87.5%
CCn1c(=O)n(C)c2c(=O)n(C)c(=O)n(C)c21,104%,103%,105%,87.4%,102%,105%,98.3%,91.7%,98.2%,101%
CN(C)C(=O)Oc1cccc([N+](C)(C)C)c1,124%,93.1%,97.8%,98.6%,125%,97.9%,89.9%,95.5%,113%,102%
Cc1ccc(Cl)cc1N1C(=O)CC(Sc2ccccc2N)C1=O (stereo not given),107%,104%,96.8%,105%,114%,94.2%,97.2%,103%,93.8%,74.7%
COc1cc(OC)c2ccc(=O)oc2c1,104%,95.2%,97%,94.9%,101%,104%,113%,101%,106%,115%
O=C(Nc1cc(-c2ccccc2)[nH]n1)c1ccc(Cl)cc1,78%,101%,84.1%,59.1%,66.6%,60.8%,76.3%,78.6%,62%,85.2%
CC(=O)N(C)c1ccc([N+](=O)[O-])cc1,92%,122%,96.9%,104%,95.8%,99.4%,107%,116%,119%,75.9%
CC1(C)OC(=O)C(c2ccsc2)C(=O)O1,112%,105%,107%,84.4%,91.8%,107%,100%,113%,106%,105%
Cc1cc(N2CCC(N3CCCC3)CC2)nc(/N=C(\N)Nc2ccc(Cl)c(Cl)c2)n1,-71.7% (active),2.57% (active),93.7%,-97.4% (active),-86.3% (active),-27.8% (active),-40.6% (active),45.7%,-11.8% (active),-19.8% (active)
CN1C(=O)CN2CCc3ccccc3C2c2cc(Cl)ccc21 (stereo not given),81.7%,91.5%,85.1%,74.3%,111%,93.6%,81%,54.5%,93.6%,105%
CC(C)(O)C#CC#CC(C)(C)O,103%,99.5%,109%,99.1%,95.6%,98.8%,97.5%,93.6%,98.6%,90.7%
O=[N+]([O-])c1cccc(C(F)(F)F)c1,116%,104%,95.1%,96.3%,108%,102%,94.3%,98.4%,96.2%,102%
O=C1OC[C@H]2[C@H](c3ccc(O)c(O)c3)c3cc(O)c(O)cc3C[C@H]12,26.4%,152%,110%,47.2%,118%,112%,136%,134%,205%,281%
O=C(/C=C/C(=O)c1ccccc1)c1ccccc1,119%,102%,108%,97.6%,86.9%,90.1%,94.9%,85.2%,37.9%,79.2%
Cc1cc2nc(CO)[nH]c2cc1C,83%,112%,105%,85.8%,131%,105%,110%,101%,93.6%,103%
CCOC(=O)C(C#N)Cc1ccccc1 (stereo not given),114%,114%,103%,94.5%,106%,110%,98.7%,114%,102%,123%
CCCCC/C=N/Nc1nc(C)cc(=O)[nH]1,121%,91.4%,97.4%,92.1%,108%,102%,88.3%,96.2%,105%,95.3%
CCOC(=O)CCCS(C)(=O)=O,90.7%,113%,97.4%,90.5%,102%,104%,117%,96.8%,113%,96.5%
Cc1cc(=O)cc(C)n1-c1ccccc1,104%,107%,89.3%,90%,96.3%,102%,95%,103%,92.4%,102%
O=C(O)c1ccnc(Br)c1,105%,98.1%,113%,91.4%,104%,108%,97.8%,88.7%,112%,116%
O=C(c1ccc(Cl)cc1)c1ccccc1Cl,103%,96.9%,94.7%,72.2%,90.9%,95%,88%,126%,90.5%,87.1%
CN(C)c1ccc(CNC(C(=O)c2ccccc2)c2ccccc2)cc1 (stereo not given),74.5%,101%,115%,102%,112%,101%,102%,8.44% (active),90.9%,94.9%
O=C(c1ccccc1)C1CCC1,96.7%,105%,89.2%,76.1%,93.4%,106%,98.5%,103%,88.6%,91.3%
O=C1Cc2cc(O)ccc2O1,101%,104%,102%,83.7%,115%,105%,103%,92.7%,94%,91.2%
CCOC(=O)CCCC(=O)OCC,111%,108%,114%,89.7%,101%,105%,95.2%,92.1%,110%,101%
